The values below come from PubChem BioAssay (NCATS).

The target of assay [1] is Glutathione peroxidase 1 (Homo sapiens) (UniProt P07203). Nature of the assay: Primary qHTS Assay for Inhibitors of Recombinant Selenoprotein Glutathione Peroxidase 1 (GPX1) (AID 1845191). Further: nearly all actives have a fitted effect of over 65% in size. Further: potency means the concentration at half of the fitted maximal effect. On activity, negative = inhibition: on the % scale 0 is the no-effect control and ±100 the full control effect. An outline of the steps: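 GR-coupled readout: NADPH consumption tracked by fluorescence, ex 340/em 450 nm, at t=0 and after 15 min at RT. Final mix 10 nM GPX1, 1 mM GSH, 0.5 mM CHP, 0.5 mM NADPH, 100 nM GR, 0.01% BSA, following 30 min enzyme–compound preincubation.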
(In general: In qHTS, concentration-response curves come from the screen itself.)

Assay [2] has as its target Phospholipid hydroperoxide glutathione peroxidase GPX4 (Homo sapiens) (UniProt P36969). Nature of the assay: Primary qHTS Assay for Inhibitors of Recombinant Selenoprotein Glutathione Peroxidase 4 (GPX4) (AID 1845192). Further: nearly all actives have a fitted effect of over 65% in size. On activity change, negative = inhibition: series mostly up to about 50 µM; on the % scale 0 is the no-effect control and ±100 the full control effect. An outline of the steps: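 Steps: GPX4 plus compound, 30 min RT; add GR/GSH/NADPH master mix; start with cumene hydroperoxide; read 340/450 nm fluorescence at 0 and 15 min. Finals were 200 nM GPX4, 1 mM GSH, 0.5 mM CHP, 0.5 mM NADPH, 100 nM GR.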

The target of assay [3] is Luciferin 4-monooxygenase (Photinus pyralis) (UniProt P08659). The assay is described as follows: Primary firefly luciferase (FLuc) qHTS assay for identification of artifact compounds. (AID 1845220). Further: nearly all actives have a fitted effect of over 60% in size. Further: potency means the concentration at half of the fitted maximal effect.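 On activity change, negative = inhibition: series mostly up to about 54 µM; plate controls were DMSO vehicle for no effect and no enzyme for full effect.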 An outline of the steps:
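Enzymatic FLuc inhibition assay: compounds pre-exposed to luciferin/ATP (10 uM each) for 15 min, then purified P. pyralis enzyme at 10 nM added. Read-out: luminescence at 5 min.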

The test system of assay [4] is Nanoluciferase (engineered Oplophorus gracilirostris luciferase). Nature of the assay: Primary Nanoluciferase (NLuc) qHTS assay for identification of artifact compounds. (AID 1845222).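 Further: NLuc secreted into diluted conditioned medium of S16 cells; series mostly up to about 54 µM; 0% = DMSO and -100% = no enzyme.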 An outline of the steps:
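S16 cell supernatant NLuc, 1:55; cpds qHTS; 15 min RT dark; Nano-Glo substrate 1:100, 5 min; luminescence; Hill fit of % inhibition.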

Assay [5] can be described thus: Primary redox qHTS assay for identification of artifact compounds. (AID 1845223).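 Further: 0% = DMSO and 100% = reference compound.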 An outline of the steps: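 Redox-cycling detection via DTT (250 uM final) oxidation coupled to Amplex Red (25 uM)/HRP (250 mU/mL) in HBSS. 15 min preincubation plus 30 min after DTT, room temperature. Ex/Em 525/598 nm; 4-parameter Hill fit against DMSO and 10 uM DA3003.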

A number with no mark means an inactive call. Records with an inconclusive call do not appear. Calls of active or inactive are those of the source. The call rests on the fitted dose curve; in most records, active means well fitted curve in the direction sought with a large enough effect; inconclusive means small, poorly fitted or top-dose-only effect, or another doubt; inactive means no such curve, though single readings can be large; an effect the other way counts as inactive or inconclusive.

Sequence of Phospholipid hydroperoxide glutathione peroxidase GPX4 (Homo sapiens) (P36969 whole entry, looked up): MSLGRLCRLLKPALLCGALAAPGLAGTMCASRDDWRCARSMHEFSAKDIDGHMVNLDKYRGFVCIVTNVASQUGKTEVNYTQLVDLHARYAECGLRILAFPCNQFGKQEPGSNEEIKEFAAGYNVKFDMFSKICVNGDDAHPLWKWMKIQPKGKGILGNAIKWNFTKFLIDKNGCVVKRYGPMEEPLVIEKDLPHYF
Sequence of Glutathione peroxidase 1 (Homo sapiens) (P07203 whole entry, looked up): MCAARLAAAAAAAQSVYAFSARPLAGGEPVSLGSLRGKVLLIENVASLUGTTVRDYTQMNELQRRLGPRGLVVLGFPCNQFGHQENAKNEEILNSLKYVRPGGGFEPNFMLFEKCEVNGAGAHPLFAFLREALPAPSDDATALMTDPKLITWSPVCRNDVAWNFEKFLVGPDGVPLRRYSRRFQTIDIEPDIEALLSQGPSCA

Regarding `COC(=O)[C@@H](O)[C@H]1[C@@]2(C)CC3(O)[C@@H](C(=O)[C@H]2O)[C@]24O[C@]25CC(=O)O[C@@H](c2ccoc2)[C@]5(C)CCC4[C@]13C` (stereo not given in full), the Potency result in assay [1], in assay [2], in assay [3], in assay [4] and in assay [5] was “inactive” each time.
Consider `C=C(C(=O)O)C1CCC2(C)CCC(O)C(C)(O)C2C1` (stereo not given), for which the Potency result in assay [1], in assay [2], in assay [3], in assay [4] and in assay [5] was “inactive” in each case.
On to `Cc1ncc(CCCN(C)C)cc1Nc1ncc2c(n1)-c1ccc(C(F)(F)F)cc1NC(=S)C2`, for which the Potency in assay [1] is 12.8 µM (active). For the same compound, the Potency entry in assay [2], in assay [3], in assay [4] and in assay [5] was “inactive” each time.
Take `O=S(=O)(NCC1CC1)c1ccc(Nc2nccc(N3CCCc4cc(O)ccc43)n2)cc1`: the Potency entry in assay [1], in assay [2], in assay [3], in assay [4] and in assay [5] was “inactive” in each case.
`CN=C(N)NCCCCC/C=C(/C)CC(C)C1OC(=O)C(C)C(O)/C=C/C(C)C(O)CC(O)C(C)C(O)CCC(C)C(O)CC2(O)OC(CC(OC(=O)CC(=O)O)CC(O)CC(O)C(C)C(O)/C(C)=C/CCC1C)CC(O)C2O` (stereo not given): the Potency result in assay [1] and in assay [2] was “inactive” each time. For the same compound, the activity change, negative = inhibition in assay [3] is -2.65% [at 11.6 µM]. Besides, the activity, negative = inhibition in assay [4] is -0.658% [at 11.6 µM]. For the same compound, the redox activity (% of DA3003) in assay [5] is -4.57% [at 11.5 µM].
As to `C/C=C/c1ccc2oc(-c3ccc(O)c(OC)c3)c(C)c2c1`, the Potency entry in assay [1], in assay [2], in assay [4] and in assay [5] was “inactive” each time. Besides, the Potency in assay [3] is 26.9 µM (active).
In the case of `CC1=CC(=O)CC(C)(C)[C@@]1(O)CC[C@@H](C)O[C@@H]1O[C@H](CO)[C@@H](O)[C@H](O)[C@H]1O`, the Potency result in assay [1], in assay [2], in assay [3], in assay [4] and in assay [5] was “inactive” in each case.
For the compound `C=CC1C(OC2OC(CO)C(O)C(O)C2O)OC=C2C(=O)N3C(C(=O)O)Cc4c([nH]c5ccccc45)C3CC21` (stereo not given), the Potency entry in assay [1], in assay [2], in assay [3], in assay [4] and in assay [5] was “inactive” throughout.
`C/C1=C\CC[C@H](C)CCO[C@@H]2O[C@H](CO[C@@H]3OC[C@](O)(COC1=O)[C@H]3O)[C@@H](O)[C@H](O)[C@H]2O`: the Potency entry in assay [1], in assay [2], in assay [3], in assay [4] and in assay [5] was “inactive” in each case.
As to `O=C1N=C(N2CCOCC2)CN1c1ccc(Cl)cc1`, the Potency result in assay [1], in assay [2], in assay [3], in assay [4] and in assay [5] was “inactive” in each case.
On to `C=C1C(O)C[C@@H]2C(C(=O)O)=CO[C@@H](O[C@@H]3O[C@H](CO)[C@@H](O)[C@H](O)[C@H]3OC(=O)c3ccc(O)cc3)[C@H]12` (stereo not given in full), for which the Potency result in assay [1], in assay [2], in assay [3], in assay [4] and in assay [5] was “inactive” throughout.
Turning to `COC(=O)c1ccnc(-c2cc(C(=O)NCCc3ccccc3)ccn2)c1`, the Potency result in assay [1], in assay [2], in assay [3], in assay [4] and in assay [5] was “inactive” throughout.
Take `CC(Cc1cc2c(c(C(N)=O)c1)N(CCCO)CC2)NCCOc1ccccc1OCC(F)(F)F` (stereo not given): the Potency entry in assay [1], in assay [2], in assay [3], in assay [4] and in assay [5] was “inactive” throughout.
`c1ccc(N2CCN(CCc3nn[nH]n3)CC2)cc1`: the Potency result in assay [1], in assay [2], in assay [3], in assay [4] and in assay [5] was “inactive” throughout.
Consider `CC1CC(O)/C=C/C(O)C(O)CC(=O)Cc2c(Cl)c(O)cc(O)c2C(=O)O1` (stereo not given), for which the Potency entry in assay [1], in assay [2], in assay [3], in assay [4] and in assay [5] was “inactive” throughout.
On to `CC1C(=O)OCC2=CCN3CCC(OC(=O)C(C)(O)C1(C)O)C23` (stereo not given), for which the Potency result in assay [1], in assay [2], in assay [3], in assay [4] and in assay [5] was “inactive” in each case.
Take `C=C1OC2CC(C(=O)O)C=CC2NC1=O` (stereo not given): the Potency result in assay [1], in assay [2], in assay [3], in assay [4] and in assay [5] was “inactive” in each case.
Consider `CC1(C)CC[C@]2(C(=O)O[C@@H]3O[C@H](CO)[C@@H](O)[C@H](O)[C@H]3O)CC[C@]3(C)C(=CCC4[C@@]5(C)C[C@@H](O)[C@H](O)C(C)(C)C5CC[C@]43C)C2[C@@H]1O` (stereo not given in full), for which the Potency result in assay [1], in assay [2], in assay [3], in assay [4] and in assay [5] was “inactive” throughout.
As to `Cc1ccc(S(=O)(=O)Nc2ccccc2N2CCCCC2)s1`, the Potency result in assay [1], in assay [2], in assay [3], in assay [4] and in assay [5] was “inactive” each time.
As to `CC1C=CC2CCCCC2C1CCC1CC(O)CC(=O)O1` (stereo not given), the Potency entry in assay [1], in assay [2], in assay [3], in assay [4] and in assay [5] was “inactive” in each case.
Consider `CN1c2ccccc2C(=O)N2CCC3c4ccccc4NC3C21` (stereo not given), for which the Potency result in assay [1], in assay [2], in assay [4] and in assay [5] was “inactive” in each case. The Potency in assay [3] was 10.5 µM (active).
As for `COC1=CC(=O)CC(C)C12Oc1cc(OC)cc(O)c1C2=O` (stereo not given), the Potency result in assay [1], in assay [2], in assay [3], in assay [4] and in assay [5] was “inactive” each time.
In the case of `CC1=CC(=O)C(=C(C)C)CC2C1CCC2(C)O` (stereo not given), the Potency entry in assay [1], in assay [2], in assay [3], in assay [4] and in assay [5] was “inactive” each time.
As to `Cc1cc(C(N)=O)ccc1-n1c(CCC(=O)O)ccc1-c1ccc(-n2ccnc2)cc1`, the Potency result in assay [1], in assay [2], in assay [3], in assay [4] and in assay [5] was “inactive” in each case.
Regarding `CC(O)/C=C/C1C(C)C(O[C@@H]2O[C@H](CO)[C@@H](O)[C@H](O)[C@H]2O)C(O)CC1(C)C` (stereo not given in full), the Potency result in assay [1], in assay [2], in assay [3], in assay [4] and in assay [5] was “inactive” throughout.
